From PubChem BioAssay AID2533 (National Center for Advancing Translational Sciences (NCATS), 2010) come the findings set out here.

SMILES strings stand for the structures. “And” between values parts separate entries of the source, which are not always exact repeats. Identical values can stand only once. Inconclusive results are not listed. Entries that show only a call come without a potency. The source made the active and inactive calls. The call rests on the fitted dose curve; in most records, active means well fitted activation curve with a large enough effect; inconclusive means small, poorly fitted or top-dose-only effect; inactive means flat fitted curve, though single readings scatter.
Potency means the concentration at half of the fitted maximal effect.

Pyruvate kinase PKM (Homo sapiens), sequence (P14618 whole entry, looked up, canonical isoform): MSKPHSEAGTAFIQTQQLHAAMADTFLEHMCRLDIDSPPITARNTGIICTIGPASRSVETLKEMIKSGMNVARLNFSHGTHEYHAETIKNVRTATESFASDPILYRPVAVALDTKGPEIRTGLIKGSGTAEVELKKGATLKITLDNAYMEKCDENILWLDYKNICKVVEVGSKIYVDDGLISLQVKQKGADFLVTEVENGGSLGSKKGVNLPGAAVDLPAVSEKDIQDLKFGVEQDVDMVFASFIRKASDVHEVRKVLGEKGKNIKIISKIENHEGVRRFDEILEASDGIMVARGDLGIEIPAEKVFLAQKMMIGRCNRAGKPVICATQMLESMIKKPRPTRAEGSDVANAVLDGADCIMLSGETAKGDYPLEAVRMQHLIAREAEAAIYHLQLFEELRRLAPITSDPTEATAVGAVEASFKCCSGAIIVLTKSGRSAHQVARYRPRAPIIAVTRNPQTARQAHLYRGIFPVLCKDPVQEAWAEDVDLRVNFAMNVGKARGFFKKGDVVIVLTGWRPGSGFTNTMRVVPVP

This experiment addresses Pyruvate kinase PKM (Homo sapiens) (UniProt P14618). The experiment can be described thus: Confirmation Concentration-Response Assay for Activators of Human Muscle isoform 2 Pyruvate Kinase: for Probe SAR. Further: nearly all actives have a fitted effect of over 60% in size. The following applies: purified PKM2, ATP generation, Kinase-Glo luminescence; series mostly up to 57.5 µM. The text has this: NIH Chemical Genomics Center [NCGC]
Matthew G. Vander Heiden, M.D., Ph.D. [Harvard Medical School, 77 Avenue Louis Pasteur, Boston, MA 02115]
Human pyruvate kinase muscle 2 (hPK-M2) enzyme was supplied as a highly purified (>95% pure) preparation from Harvard Medical School and assayed for its ability to generate ATP from ADP using phosphoenolpyruvate (PEP) as a substrate. ATP generation was detected in a coupled reaction by luciferase-mediated luminescence, an ATP-dependent process. […] The enzyme was assayed at an intermediate level of activity to screen for both inhibitors and activators.
NCGC Assay Protocol Summary:
Three uL of substrate mix (at r.t.) in assay buffer (50 mM Imidazole pH7.2, 50 mM KCl, 7 mM MgCl2, 0.01% Tween 20, 0.05% BSA) was dispensed into white solid bottom 1,536 well microtiter plates so that the final concentrations of substrates in the assay were 0.1 mM ADP and 0.5 mM PEP. 23 nL of compound were delivered by a pin tool and 1 uL of enzyme mix (final concentration of 0.1 nM) in assay buffer (4 degree Celsius) was added. Plates were incubated at room temperature for 1 hour. Two uL of detection mix (Kinase-Glo, Promega; at 4 degree Celsius protected from light) was added and luminescence read by a ViewLux (Perkin Elmer) at 1 second exposure/plate. Data were normalized to the uninhibited (column 3) and AC100 inhibition (no enzyme in column 2). To monitor activation, the first column contained a titration of the activator, NCGC00031955-03 (16-point 1:2 dilutions in duplicate starting at 57 uM) and the first 16 rows of column 4 contained 57 uM of NCGC00031955-03.
Take `O=C1CCc2cc(Cl)c(S(=O)(=O)Nc3ccc(Cl)c(Cl)c3)cc2N1`: the Potency was 73 nM (active).
The value for `Cc1ccc(Nc2c(-c3ccc(C)o3)nc3cccc(C)n23)cc1` was “inactive”; that for `Cc1ccc(NS(=O)(=O)c2ccc3c(c2)oc(=O)n3C)cc1C` was 10300 nM (active).
The value for `O=[S+]1([O-])N=C(Oc2cccnc2)c2ccccc21` was “inactive”.
The value for `CC(=O)Nc1ccc(OC2=NS(=O)(=O)c3ccccc32)cc1` was “inactive”; that for `Cc1ccc(NS(=O)(=O)c2cc3c(cc2C)NC(=O)CO3)cc1C` was 580 nM (active).
`CC(=O)N1CCc2cc(S(=O)(=O)Nc3ccc(C)c(C)c3)ccc21`: the Potency is 1630 nM (active).
The value for `O=S(=O)(c1ccc2c(c1)OCCO2)N1CCN(S(=O)(=O)c2c(F)cccc2F)CC1` was 517 nM (active) and 183 nM (active) and 291 nM (active).
The value for `CC(=O)Nc1cccc(S(=O)(=O)N2CCN(S(=O)(=O)c3c(F)cccc3F)CC2)c1` was 14600 nM (active); that for `O=C1c2ccccc2C(=O)N1c1cccc2cnccc12` was “inactive”; that for `COC(=O)c1ccccc1S(=O)(=O)Nc1cc(=O)c2ccccc2[nH]1` was “inactive”.
The value for `O=S1(=O)N=C(Oc2ccc3ccccc3c2)c2ccccc21` was “inactive”.
As for `O=S1(=O)N=C(Oc2ccccc2Br)c2ccccc21`, the Potency entry was “inactive”.
On to `CNc1cccc(S(=O)(=O)N2CCCN(S(=O)(=O)c3ccc4c(c3)OCCO4)CC2)c1`, for which the Potency was 103 nM (active).
The value for `Nc1ccc(S(=O)(=O)N2CCN(S(=O)(=O)c3c(F)cccc3F)CC2)cc1` was 919 nM (active).
Take `Cc1c(Cl)cccc1NS(=O)(=O)c1cc2c(cc1F)NC(=O)CC2`: the Potency is 3660 nM (active).
The value for `O=C1c2ccccc2C(=O)N1c1cc(=O)c2ccccc2[nH]1` was “inactive”; that for `Cc1ccc2nc(-c3ccc(C)o3)c(Nc3ccc(F)cc3)n2c1` was “inactive”; that for `Cc1ccc(Nc2c(-c3ccsc3)nc3c(C)cccn23)cc1` was “inactive”.
The value for `COc1cccc(NS(=O)(=O)c2ccc3c(c2)CCC(=O)N3)c1` was 5170 nM (active); that for `O=S(=O)(c1cccc(O)c1)N1CCN(S(=O)(=O)c2c(F)cccc2F)CC1` was 580 nM (active).
The value for `Cc1ccc(NS(=O)(=O)c2ccc3c(c2)N(C)CCO3)cc1C` was 18300 nM (active).
In the case of `O=C1c2ccccc2C(=O)N1c1cccc(=O)[nH]1`, the Potency result was “inactive”.
The value for `O=C1CCc2cc([S+](=O)([O-])NC3CCOCC3)ccc2N1` was “inactive”; that for `Cc1ccc(NS(=O)(=O)c2ccc3c(c2)CCC(=O)N3)cc1Cl` was 326 nM (active).
The value for `O=C1NS(=O)(=O)c2ccccc21` was “inactive”.
Turning to `CSc1cc2c(s1)c1cnn(Cc3cccc(O)c3)c(=O)c1n2C`, the Potency was 41.1 nM (active).
For `Nc1ccc(S(=O)(=O)N2CCN(S(=O)(=O)c3ccc4c(c3)OCCO4)CC2)cc1`, the Potency is 366 nM (active).
The value for `Cc1ccc(NS(=O)(=O)c2ccc3c(c2)CCC(=O)N3)cc1C` was 651 nM (active); that for `O=S1(=O)N=C(Oc2cccc(Br)c2)c2ccccc21` was “inactive”; that for `COc1ccc(N2C(=O)c3ccccc3C2=O)cc1` was “inactive”.
For `CC(=O)Nc1ccc(S(=O)(=O)N2CCCN(S(=O)(=O)c3ccc4c(c3)OCCO4)CC2)cc1`, the Potency is 4110 nM (active).
With `O=S1(=O)N=C(Oc2ccccc2C(F)(F)F)c2ccccc21`, the Potency result is “inactive”.
The value for `O=C1CCc2cc(S(=O)(=O)Nc3ccccc3Cl)ccc2N1` was 18300 nM (active); that for `O=C1c2ccccc2C(=O)N1Cc1cccnc1` was “inactive”; that for `COc1cc(N2C(=O)c3ccccc3C2=O)c2ncccc2c1` was “inactive”.
With `O=C1c2ccccc2C(=O)N1Cc1ccccn1`, the Potency entry was “inactive”.
With `COc1ccc(OC2=NS(=O)(=O)c3ccccc32)cc1`, the Potency entry is “inactive”.
The value for `O=S1(=O)N=C(Sc2cccc3cccnc23)c2ccccc21` was “inactive”; that for `O=C1c2ccccc2C(=O)N1c1ccc2ncccc2c1` was “inactive”.
